Bioassay records from PubChem BioAssay.
aSyn 5UTR act – Activators working through SNCA 5'UTR binding (MLPCN); actives 7.1% (n = 300,000); alpha-synuclein 5'UTR reporter, activators screen; activity score, % (tested at 7.5 µM), hits read low; in the data active = activity score below about -60%
Active calls of the source: *. These entries were drawn from the full list.

SMILES	aSyn 5UTR act
O=[N+]([O-])c1ccccc1S(=O)(=O)Oc1ccccc1/C=N/n1cnnc1	-79*
O=C(/C=C/c1ccco1)c1ccccc1O	-65*
Cn1cccc1C(=O)OCC(=O)Nc1ccc2c(c1)OCO2	-101*
O=c1cc(-c2ccc3c(c2)OCO3)oc2ccccc12	-297*
O=c1cc(-c2ccccc2)[nH]c2ccc(F)cc12	87
CCCNc1nc(C)nc2c1cnn2CCc1ccccc1	-105*
CC(C)CCn1cnc2c(cnn2-c2ccc(F)cc2)c1=O	-83*
Cc1occc1C(=O)N/N=C/C(Br)=C/c1ccccc1	-219*
CC(=O)Nc1nc2ccccc2n1Cc1ccccc1Cl	87
O=C(c1ccccc1)c1ccc2nc(-c3ccc(NC(=O)c4ccccc4F)cc3)[nH]c2c1	-101*
COc1ccc(CCNC(=O)Nc2ccccc2[N+](=O)[O-])cc1	-130*
O=S1(=O)C=C(N2CCOCC2)c2ccccc21	-70*
C=CCn1c(=O)c(C(=O)Nc2ccccc2S(N)(=O)=O)c(O)c2ccccc21	-156*
COc1ccc(/C=C/C(=O)c2ccccn2)cc1	-98*
O=C1CN(C(=O)c2cccc(Br)c2)c2ccccc2N1	-85*
c1ccc(N2OCC3Cn4c(nc5ccccc54)C32)cc1 (stereo unspecified)	-64*
NC(=O)CSc1nc(C2CC2)nc2sc3c(c12)CCCC3	-109*
Cc1ccc(-n2nc3ccc(NC(=O)c4cccc([N+](=O)[O-])c4C)cc3n2)cc1	-66*
Cc1ccc(-c2cc(NC(=O)c3ccccc3)on2)cc1	-190*
CCCC(=O)N1CCCC(C(=O)c2cccc(OC(C)C)c2)C1 (stereo unspecified)	-80*
O=Cc1c(-c2ccccc2)cc2oc3ccccc3cc1-2	-119*
Cc1ccc(S(=O)(=O)Nc2cc(Cl)c(O)c3ncccc23)cc1	77
CC(C)c1ccc(NC(=O)[C@H](Cc2c[nH]c3ccccc23)NC(=O)[C@@H]2Cc3ccccc3CN2)cc1	61
N#CC1=C(N)Oc2cc(N)ccc2C1c1cc(Br)cs1 (stereo unspecified)	-75*
Cc1ccc(NC(=O)CN2CCCCCC2)c(Br)c1	-204*
SMILES	aSyn 5UTR act
COc1ccc2oc(=O)c(-c3csc(Nc4ccc(O)cc4)n3)cc2c1	-70*
CSC(C(=O)c1cc2ccccc2o1)c1ccccc1 (stereo unspecified)	-88*
CC(=O)c1ccc(N/C=C\C(=O)c2ccc(C)cc2)cc1	-211*
CCC(C)C(=O)N1CCCC(c2nc(-c3cccs3)no2)C1 (stereo unspecified)	-126*
O=C(Nc1nnc(C2CC2)s1)c1cccs1	-74*
COc1ccc(OC)c(Cc2nnc(CCC(=O)N3CCN(C4CCCC4)CC3)o2)c1	-74*
Cc1ccc(-c2noc(C3CCCN(C(=O)c4ccccc4)C3)n2)o1 (stereo unspecified)	-154*
COc1ccc(-c2csc(NC(=O)COC(=O)C3=COCCO3)n2)cc1	-128*
C[C@@H](CO)NC(=O)c1ccc2c3n(nc2c1)-c1ccc(Cl)cc1CO3	-192*
Cn1/c(=N/NC(=O)c2ccccc2Br)sc2ccccc21	-75*
Cc1ccc(-c2cc(C(=O)NCCCN3CCCC3)c3ccccc3n2)cc1C	-63*
CCc1cc(CNC(=O)c2cc(COc3ccc(C)nc3)on2)on1	-73*
CCOC(=O)c1cnn(-c2ncnc3c2oc2ccccc23)c1N	-98*
COC(=O)c1ccc(OCc2cc(=O)n3ccsc3n2)cc1	-134*
CCOc1ccc(C(=O)NCc2cccs2)cc1	-105*
COc1cccc(NC(=S)NC(=O)/C=C/c2ccco2)c1	-114*
O=C(Nc1ccc2ccccc2c1)c1cccc(F)c1	-117*
COC(=O)c1ccc(N=NN2CCCCC2)cc1	-102*
CC1CCCN(c2ncnc3c2cnn3-c2ccccc2)C1 (stereo unspecified)	61
CC(C)OC(=O)c1cc2ccccc2oc1=O	-66*
O=C(NC(NC(=S)N1CCOCC1)C(Cl)(Cl)Cl)c1ccc(Cl)cc1 (stereo unspecified)	66
CCCN1CCC(=O)N([C@H](CSc2ccc(OC)cc2)CC(C)C)CC1	-113*
N#C/C(=C/c1ccc([N+](=O)[O-])cc1)C(=O)Nc1ccccc1O	-134*
C/C(=N\Nc1ccccc1)c1cccc(N)c1	-92*
CCC/C=N/Nc1nc2ccccc2s1	-244*
SMILES	aSyn 5UTR act
COc1cccc(C(=O)Nc2ccc(-c3nnc(-c4ccco4)o3)cc2)c1	-127*
CC(C)CC(=O)N/C(N)=N/c1nc2ccccc2o1	-160*
Cc1ccc2nc(SCC(=O)Nc3cc(C(F)(F)F)ccc3N3CCOCC3)[nH]c2c1	96
C(=N\Nc1nc2ccccc2s1)/c1ccco1	-80*
O=C(Nc1nccs1)c1ccc(-c2ccc(Cl)cc2)o1	-207*
Cc1ccc(NC(=O)Cc2noc3ccccc23)nc1	-69*
Cc1ccc(/C=C/C(=O)c2cc(Br)ccc2OC(=O)c2ccco2)cc1	-94*
COc1ccc(-c2noc(C3CCCN(C(=O)Nc4ccccc4F)C3)n2)cc1 (stereo unspecified)	-114*
Cn1cc(CCNC(=O)c2ccc3nc(Cc4ccccc4F)oc3c2)cn1	-116*
Cc1cc(C(=O)N/N=C/c2cc(Cl)cc([N+](=O)[O-])c2O)c2ccccc2n1	-63*
O=C(COC(=O)c1ccc(O)cc1)Nc1cccc(S(=O)(=O)N2CCCCC2)c1	29
O=C(CCc1ccccc1)n1nc(-c2ccccc2)nc1NCc1ccco1	-67*
O=C(COC(=O)c1cccc([N+](=O)[O-])c1)c1ccc(OCc2ccccc2)cc1	-75*
COc1ccc([C@H]2CC(=O)c3c(O)cc(O)cc3O2)cc1O	-93*
COCC(=O)Nc1c(C(=O)Nc2cccc(OC)c2)oc2ccccc12	-218*
Cn1c(CCNC(=O)c2ccco2)nc2cc(NC(=O)c3ccco3)ccc21	-144*
Cc1ccccc1NC(=O)c1cnc2ccccn2c1=O	62
Cc1ccc(C(=O)c2cccc(N)c2)cc1C	82
CCc1ccc(Nc2ncccc2C#N)cc1	-68*
CCOC(=O)Cc1c(C)nc2c(-c3ccccc3)c(-c3ccccc3)[nH]n2c1=O	-85*
COc1ccc2c(c1)C(=NO)c1cc(OC)ccc1-2	-83*
O=C1CN(c2ccccc2)C(=S)N1C(=O)c1ccccc1	-154*
COc1ccc(NC(=O)Nc2ccc(F)cc2F)cc1	-139*
COc1ccc(-c2nc(C#N)c(NCc3ccco3)o2)cc1	-182*
Oc1ccccc1Nc1ncnc2c1oc1ccccc12	-88*
SMILES	aSyn 5UTR act
O=C(NCc1ccccn1)c1cc(-c2ccccc2)on1	-79*
O=C(NCc1ccco1)c1cc(-c2ccc(F)cc2)on1	-198*
Cc1ccc(C(=O)Nc2nc(-c3cccnc3)cs2)o1	-101*
Cc1[nH][nH]c(=O)c1C(c1c(C)[nH][nH]c1=O)c1cn(Cc2ccc(Cl)c(Cl)c2)c2ccccc12	90
CC(=O)Nc1ccc2nc(-c3cccn3C)[nH]c2c1	-88*
COc1ccc2c(c1)NC(=O)CC(c1ccccc1)=N2	-72*
COc1ccc(-n2cc(-c3ccc(Br)cc3)[nH]c2=S)cc1	-138*
N#Cc1ccc(C(=O)Nc2nc3ccccc3[nH]2)cc1	-88*
COc1ccccc1CC(=O)c1ccc(OCc2ccccc2)cc1	-73*
Nc1[nH]c(N=NC(=O)c2ccc(F)cc2)c2ccccc12	-147*
COc1ccc(/C(C#N)=C/c2cccnc2)cc1	-71*
CCCc1nn(C)c(C(=O)Nc2cccc(CC)c2)c1Cl	-84*
O=C(CCl)Nc1ccccc1Sc1ccc(Cl)cc1	93
